High-throughput results (PubChem)
CHX counter: counter-screen for Shiga toxin inhibitors: cycloheximide protein synthesis inhibition; cell reporter, cycloheximide protein synthesis inhibition counterscreen; max response, %; actives 12% (n = 300,000); AID 2314; in the data active means max response mostly above about 13%, no sharp cut-off; inactive means mostly below about 14%; further: read at 38.3 µM for the half of the compounds with a filed dose; 0% is about no effect
Pf growth 96h: inhibits malaria parasite growth, 96 h. P. falciparum luciferase reporter growth, 96 h. Potency, µM (doses to about 28.7 µM), for the others: top-dose activity change, negative = inhibition, hits mostly inhibitors. actives 6.9% (n = 320,000); further: potency means the concentration at half of the fitted maximal effect; on the % scale 0 is the no-effect control and ±100 the full control effect
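Compounds incubated with erythrocytes infected by luciferase-expressing P. falciparum (2% hematocrit, 0.05% parasitemia final) for 96 hours, 37 C in 5% CO2. Growth inhibition scored as decreased luciferase luminescence.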
Shiga inhibitor: blocks Shiga toxin action in Vero cells; Vero cells, Shiga toxin protein synthesis inhibition reporter; actives 9.2% (n = 290,000); inhibition, % at 38.7 µM; in the data active means inhibition mostly above about 28%, no sharp cut-off; inactive means mostly below about 43%; further: 0% is about no effect
HCMV inh: inhibitors of human cytomegalovirus | AID 1259415 | HFF cells, HCMV-luciferase reporter, 72 h; active compounds read low | activity change, negative = inhibition, % at 57.5 µM | actives 4.5% (n = 410,000); in the data active means activity change below about -60%; inconclusive means no clear call, values can overlap the other calls; inactive means above about -39%; further: on the % scale 0 is the no-effect control and ±100 the full control effect
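After 16 h attachment at 37C, HFF cells received test compound and HCMV-luciferase (1 PFU/cell); reporter luminescence read 72 h later, data normalized against buffer-only and known inhibitor Salinomycin.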
Pf growth 48h: P. falciparum growth inhibition at 48 hours (one generation). AID 504832. Potency, µM (top dose mostly 28.7 µM), inactives show top-dose activity change, negative = inhibition, usual class: inhibitors. P. falciparum luciferase growth in erythrocytes, 48 h. actives 5.9% (n = 310,000); further: potency means the concentration at half of the fitted maximal effect; on the % scale 0 is the no-effect control and ±100 the full control effect
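Here the parasites carry a stable luciferase gene and grow inside erythrocytes in Albumax-based RPMI medium with compound for one erythrocytic cycle. Activity is scored as loss of luminescent signal.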
HCV inh: blocks hepatitis C virus; Huh7.5.1 HCVcc-Cre infection, luciferase reporter, 44 h; Potency, µM (doses to about 41.8 µM), without a hit: at the highest dose activity change, negative = inhibition, usual class: inhibitors; actives 3.4% (n = 340,000); AID 651820; further: potency means the concentration at half of the fitted maximal effect; on the % scale 0 is the no-effect control and ±100 the full control effect
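HCVcc-Cre virus at an moi near 0.5 was added right after compound to cells cultured 4 h from seeding (1,000 cells/well). Luciferase activity was determined 44 h later, 15 min after substrate addition at RT.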
* marks the source's active call; other numbers are inactive results; ? = inconclusive; · = no result given; [ ] = another dose, or the depositor's remark. Compounds with a hit are over-represented: about 21% of the library has one in this group of screens. Unless noted, the call rests on the fitted dose curve; in most records, active means well fitted inhibition curve with a large enough effect; inconclusive means small, poorly fitted or top-dose-only effect, or another doubt; inactive means no such curve, though single readings can be large or run the other way.

SMILES | CHX counter | Pf growth 96h | Shiga inhibitor | HCMV inh | Pf growth 48h | HCV inh
Cc1ccc(NC(=S)NCCC2=CCCCC2)cc1 | 34* | ? | 89* | 32 | -26% | -23%
Cc1cccc(NC(=S)NCCC(C)C)c1 | 20* | 12µM* | 25 | -30 | ? | ?
COC(=O)c1ccc(Cn2c(O)c(N=NC(N)=S)c3ccccc32)o1 | 1 | ? | -6 | -21 | -20% | ?
COc1cccc(-c2cc(C(=O)NCCc3ccc(OC)c(OC)c3)no2)c1 | · | · | · | 7 | · | ·
COc1cnc(N(C)C)nc1Sc1ccc(Cl)cc1 | 10 | 61% | -10 | -11 | -17% | ?
CNC(=O)c1c(N)sc2c1CCCCC2 | -4 | 10µM* | -14 | · | · | ·
CCc1ccc(NC(=O)C2CCCN(S(=O)(=O)c3c(C)noc3/C=C/N(C)C)C2)cc1 (stereo unspecified) | · | · | · | 15 | · | ·
COc1ccc2c(c1)c1nc3n(c(=O)c1n2CC(=O)Nc1cc(C)[nH]n1)CCS3 | 8 | 18% | 7 | -85* | 9% | ·
COc1cccc(NC(=O)c2csc3c2CCCC3)c1 | 40* | 9% | 104* | -4 | 52% | -27%
COc1ccc(/C=C(/C#N)S(=O)(=O)c2ccc(C)cc2)cc1 | -4 | -15% | 1 | 44 | · | 15%
C=CCn1c(=O)[nH]c(=O)c2c(N)c(C(=O)c3ccc(OC)cc3)sc21 | · | · | · | -29 | · | -24%
CC(C)[C@H](NC(=O)[C@@H]1CSSC[C@H](NC(=O)[C@H](CC(=O)O)NC(=O)[C@H](C)NC(=O)[C@@H](NC(=O)CNC(=O)[C@H](C)N)[C@@H](C)O)C(=O)N[C@@H](Cc2ccccc2)C(=O)N[C@@H](Cc2c[nH]c3ccccc23)C(=O)N[C@@H](CCCCN)C(=O)N[C@@H](Cc2ccc(O)cc2)C(=O)N1)C(=O)O | -2 | · | -6 | · | · | ·
S=C(NCCc1ccccc1)N1CCCC1 | · | · | · | 6 | · | 7%
CN(Cc1ccccc1)C(=C(Cl)Cl)/C(=C1/NCCN1Cc1ccc(Cl)nc1)[N+](=O)[O-] | -4 | 9.3µM* | -15 | -29 | · | 3%
COc1cc(/C=N/NC(=O)c2cnccn2)cc(OC)c1OC | -8 | ? | -8 | 34 | 14% | 16%
Cc1nc(-c2cccc(NC(=O)c3ccc(Br)o3)c2)cs1 | 16 | ? | 25 | -33 | -9% | ?
Cn1c(=O)c2c(nc(Sc3ncnn3CC(=O)NC3CCCCC3)n2C)n(C)c1=O | -4 | 0% | 12 | 14 | -9% | -9%
CC1CCN(c2nc3c(c(=O)n(C)c(=O)n3C)n2CCSc2nc3ccccc3s2)CC1 | -2 | ? | -9 | -34 | · | 11µM*
CC(O)C(=O)N/N=C/c1cccc(Cl)c1Cl (stereo unspecified) | 20* | -18% | -18 | 26 | 17% | 6%
Cc1ccc2cc(NC(=O)c3ccccc3C)ccc2n1 | 34* | 150% | 81* | -100* | 6%[0.00184 µM] | -5%
O=C(c1ccc([N+](=O)[O-])o1)N1CCN(c2nc3c(Cl)cccc3s2)CC1 | · | 1µM* | · | ? | 1.3µM* | ?
CC(C)CN1C(=O)c2ccc(NC(=O)c3cccs3)cc2C1=O | 40* | · | 193* | -27 | 8.3µM* | ?
CCOC(=O)c1c(S(=O)(=O)N2CCC(C(=O)Nc3cccc(C#N)c3)CC2)c(C)n(C)c1C | · | · | · | -18 | · | ·
CCCCCC(=O)N/N=C/c1ccc(N(C)C)cc1 | 18* | 25% | 23 | 29 | 118% | 17%
O=S(=O)(CC(CN1CCCCC1)N1CCCCC1)c1ccc2ccccc2c1 (stereo unspecified) | 1 | 20% | -3 | -73* | 0% | 25%
SMILES | CHX counter | Pf growth 96h | Shiga inhibitor | HCMV inh | Pf growth 48h | HCV inh
CCOC(=O)c1ccccc1NC(=O)COC(=O)C1CCN(S(=O)(=O)c2ccccc2C(=O)OC)CC1 | · | ? | · | -14 | -27% | 1%[8.37 µM]
COc1ccccc1C(=O)N(Cc1ccccc1)c1ccc(C)cc1 | 18 | ? | -27 | -14 | ? | -30%
COc1ccc(Cl)cc1NC(=O)CCS(=O)(=O)c1cccc2nonc12 | · | · | · | -86* | · | ·
O=C1NC(=Nc2ccccc2)S/C1=C\c1cccs1 | 45* | 45% | 89* | 3 | -41% | -3%
Cn1cc(NC(=O)Nc2ccc(C(F)(F)F)cc2)c(C(F)(F)F)n1 | -2 | ? | 17 | -4 | ? | ?
CCN(Cc1ccccc1)C(c1cccs1)c1nnnn1C1CCCCC1 (stereo unspecified) | -1 | 0% | -3 | -26 | 9.3µM* | ?
COc1cc(CN2CCC(C(=O)N3CCN(c4ccccc4F)CC3)CC2)ccc1O | -4 | -24% | -11 | -21 | ? | 22µM*
CCOC(=O)C1CCNC(=O)C1=O (stereo unspecified) | · | · | · | ? | · | 1%
O=[N+]([O-])c1ccccc1/C=C/C=N/Nc1ccc(S(=O)(=O)Nc2ccc(Cl)cc2)cc1[N+](=O)[O-] | 10 | -7% | 29 | 52 | 12µM* | -18%
COc1ccc(Cn2cccc(NC(=O)Nc3cccc(OC)c3)c2=O)cc1 | -1 | ? | 7 | 0 | 61% | 14µM*
O=C(Cn1nnc2ccccc21)Nc1ccccc1[N+](=O)[O-] | -4 | 44% | 2 | -18 | -15% | 14%
Cc1ccccc1C(=O)N1CCC(C(=O)Nc2ccccc2N2CCCC2)CC1 | · | ? | · | -33 | -26% | ?
CCc1ccc2c(c1)N(C[C@H](C)CN(C)C)c1ccccc1S2 | · | 15µM* | · | · | 17µM* | ·
CCOc1ccc(NC(=O)COC(=O)CNC(=O)c2ccc(-c3ccccc3)cc2)cc1 | · | -11% | · | 0 | 7% | -4%
Cc1oc2ncnc(N3CCOCC3)c2c1C(=O)N1CCN(c2cccc(C(F)(F)F)c2)CC1 | · | · | · | 9 | · | ·
CCc1c(C#N)c(SCCC(=O)Nc2ccc(C)cc2)nc2c1C(=O)CC(C)(C)C2 | -6 | · | -3 | -29 | ? | 8.9µM*
Cc1occc1-c1nnc(SCC(=O)c2ccccc2)n1CC1CCCO1 (stereo unspecified) | 20* | -16% | 31 | 44 | ? | ?
COc1cccc(NC(=O)c2ccc(-c3nc(COc4ccccc4)c(C)o3)cc2)c1 | · | · | · | -66* | · | ·
Cc1cccc(N2C(=O)c3cccc4c(N5CCCCC5)c([N+](=O)[O-])cc(c34)C2=O)c1C | -2 | 372% | 1 | 45 | -16% | 0%
N#Cc1nc(-c2ccccc2Cl)oc1NCC1CCCO1 (stereo unspecified) | 16 | -13% | 91* | 26 | · | 13µM*
